TROY signal inh = inhibitors of TROY-driven NF-kB signaling, primary screen, Q293 LMP1-TROYcd cells, NF-kB luciferase, uHTS. 0.98% of 360,000 active. inhibition, % at 10 µM. Q293 LMP1-TROYcd NF-kB luciferase reporter, 4 h;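 active = compounds whose plate-normalised and pattern-corrected inhibition of the luciferase reporter signal at the single screening dose is 50% or more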
TWEAK-Fn14 inh = inhibitors of TWEAK-Fn14 signaling, primary screen, luciferase reporter cells, uHTS. TWEAK-stimulated Fn14 reporter cells, luciferase luminescence, 8 h. inhibition, % at 10 µM. 2% of 360,000 active. AID 1159606, 2016; in the data active = inhibition above about 50%
KKLEB tox = cytotoxicity in KKLEB CF airway cells, primary screen, cytotoxicity control for CF NF-kB inhibitor project, cell-based, uHTS, fluorescence assay plates. KKLEB CF airway cells viability, ATPlite luminescence, overnight; stronger effect = lower value; cells stimulated with P. aeruginosa culture filtrate. activity change (cytotoxicity), % at 5 µM. 0.36% of 360,000 active. AID 602141, 2011;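 active = corrected activity change at or below -50% at 5 µM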
Peg3 prom inh = Peg3 promoter-driven luciferase inhibitors, primary screen, cell-based, HeLa, luciferase luminescence; HeLa PEG-Prom luciferase reporter, overnight; inhibition, % at 20 µM; 1.7% of 360,000 active;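 active = inhibition of at least 50% at 20 µM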
HIF-2a inh = HIF-2a reporter inhibitors, primary screen, luminescence, 786-0 RCC cells; 786-0 RCC cells HIF-2a reporter, luciferase luminescence, overnight; inhibition, % at 18.8 µM; 0.72% of 360,000 active;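 active = inhibition of the luminescence signal of 40% or more relative to plate controls, in a single-dose primary screen at 18.75 µM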
CF NFkB inh = inhibitors of PAF-induced NF-kB signaling, primary screen, cell-based, GFP fluorescence, uHTS | KKLEB NF-kB-GFP reporter, GFP fluorescence overnight | inhibition, % at 5 µM | 0.86% of 360,000 active | AID 588850, 2011;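 active = at least 50% inhibition at 5 µM, scaled per plate between neutral and stimulator controls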;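 note: PAF is a Pseudomonas aeruginosa culture filtrate used as stimulus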
CF NFkB inh conf = inhibitors of PAF-induced NF-kB signaling, retest, confirmation, cell-based, GFP fluorescence, single concentration | 64% of 1,300 active | KKLEB CF airway cells, overnight | shares compounds with CF NFkB inh | inhibition, % at 5 µM; in the data active = inhibition above about 40%;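 note: stimulus PAF is a Pseudomonas aeruginosa filtrate and not platelet activating factor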
Numbers stand for hits; n = inactive; x = no result given. Rows were chosen to be rich in hits. Some 4% of all compounds tested hit in one or more screens of this group.

SMILES | TROY signal inh | TWEAK-Fn14 inh | KKLEB tox | Peg3 prom inh | HIF-2a inh | CF NFkB inh | CF NFkB inh conf
CC(C)C[C@@H](CN1CCCC1CN1C(=S)NC[C@@H]1Cc1ccc(O)cc1)N1C[C@H](Cc2ccc(O)cc2)N(CC2CCCCC2)C1=S (some centres not stated) | n | 56 | n | 93 | n | 59 | 60
OCCN1CCN(c2ncnc3ccc(Br)cc23)CC1 | n | n | n | n | n | 53.1 | 67.0
COc1cccc2sc3ccc(C#CC4(N)CCCCC4)cc3c(=O)c12 | n | n | n | n | n | n | x
COc1ccc(N2CCOCC2)c(NC(=O)COc2cccc(C)c2)c1 | n | n | n | n | n | n | x
COc1ccc(N2CC(C(=O)Nc3nc(-c4ccccc4)c(C(C)=O)s3)CC2=O)c(OC)c1 (configuration not stated) | n | n | n | n | n | n | x
CC(C)c1ccc(/C=N/NC(=O)c2cccc(Cl)c2)cc1 | n | n | n | n | n | n | x
CC(=O)c1c(C)[nH]c(C(=O)COC(=O)c2ccc(C)s2)c1C | n | n | n | n | n | 64.0 | n
Cc1ccc2oc(=O)c3cnn(CC(=O)Nc4cc(-c5cccc(F)c5)no4)c3c2c1 | n | n | n | n | n | 52.9 | n
COc1ccc(CN(C)CC(=O)NC(=O)NC2CCCCC2)cc1 | n | n | n | n | n | n | x
N=c1c(S(=O)(=O)c2ccc(Br)cc2)cc2c(=O)n3ccccc3nc2n1Cc1ccco1 | n | n | n | n | n | 82.3 | n
COc1ccc(-c2oc3ccc(-c4ccc(OC)nc4)cc3c2C#CC2(O)CCCCC2)cc1 | n | n | n | n | n | 64.4 | 54.2
O=C(N/N=C/c1c[nH]c2ccccc12)c1[nH]c2ccc(Br)cc2c1-c1ccccc1 | n | n | n | n | n | n | x
CNc1cncc(-c2ccc(OC)c(OC)c2)n1 | n | n | n | n | n | 56 | n
COc1ccc(-c2cc(C(F)(F)F)nc(S(=O)(=O)CCC(=O)N3CCOCC3)n2)cc1 | n | 75 | n | 103 | n | 79 | 47
COc1cccc(OCCSc2nnc3sc4ccccc4n23)c1 | n | n | n | n | n | n | x
COCCCN1CCN(C2Cc3ccccc3Sc3ccc(Cl)cc32)CC1 (configuration not stated) | n | n | n | n | n | n | x
CCCCn1nnnc1C(c1ccccc1)N1CCN(c2ncc(C(F)(F)F)cc2Cl)CC1 (configuration not stated) | n | n | x | x | n | x | x
COCCC(=O)N1CCC(Oc2ccc(C(=O)NC3CCCCC3)cc2)CC1 | n | n | n | n | n | n | x
Cc1ccc(-c2onc3ccc(C(=O)/C=C/N(C)C)cc23)cc1 | n | n | n | n | n | 68 | 47
CCOc1ccc(C(C(=O)NC2CCCC2)N(C(=O)c2snc(C(N)=O)c2N)c2cccc(O)c2)cc1 (configuration not stated) | n | n | n | 53 | n | 75 | 70
CON(c1nc(N(C)C)nc(N(C)C)n1)S(=O)(=O)c1ccccc1Cl | n | n | n | n | n | n | x
CC(C)(C)NC(=O)C(c1cc2ccccc2o1)n1c(=O)c(-c2cc3ccccc3[nH]2)nc2ccccc21 (configuration not stated) | x | x | x | x | n | x | x
COc1ccc(/C(N)=N/OC(=O)c2cccc([N+](=O)[O-])c2C)cc1 | n | n | n | n | n | n | x
CCC(=O)Nc1ccc(C(=O)NNC(=O)c2cc(OC)c(OC)c(OC)c2)cc1 | n | n | n | n | n | n | x
O=C(CSc1nccc(=O)[nH]1)Nc1ccc2ccccc2c1 | n | n | n | n | n | n | x
SMILES | TROY signal inh | TWEAK-Fn14 inh | KKLEB tox | Peg3 prom inh | HIF-2a inh | CF NFkB inh | CF NFkB inh conf
CCOc1ccc(NCc2cc3c(C(C)(C)C)nn(-c4ccccc4)c3[nH]c2=O)cc1 | n | n | n | n | n | 55 | 73
Oc1ccc(C[C@H]2CNC(=S)N2CC2CCCN2C[C@H](Cc2ccc(O)cc2)N2C[C@H](Cc3ccc(O)cc3)N(CC3CCCCC3)C2=S)cc1 (some centres not stated) | n | 96 | n | n | n | 59 | 59
Cc1ccc(-c2cc(C(F)F)nc(S(C)(=O)=O)n2)cc1 | n | n | n | 98.4 | n | 50.8 | n
Cc1nnc(NC(=O)c2cc3ccccc3o2)s1 | n | n | n | n | n | n | x
CC1(C)Cc2c(sc3nc(SCC(=O)O)nc(N)c23)CO1 | n | n | n | n | n | n | x
C/C(=N/Nc1ccccc1[N+](=O)[O-])c1ccc([N+](=O)[O-])cc1 | 50.7 | n | n | n | n | 50.6 | n
Cc1cc(NC(=O)C(C)SCC(=O)N(Cc2ccccc2)c2ccccc2)no1 (configuration not stated) | n | n | n | n | n | n | x
Cc1ccc(NC(=O)CCC(=O)NN=Cc2ccc(C)o2)c(C)c1 | n | n | n | n | n | n | x
COc1cc(NC(=O)C2CCCN(S(=O)(=O)c3ccc4c(c3)CCCN4C(C)=O)C2)cc(OC)c1 (configuration not stated) | n | n | n | n | n | n | x
CN(C)c1ccc(CN(C(=O)c2ccco2)C2CCS(=O)(=O)C2)cc1 (configuration not stated) | n | n | n | n | n | n | x
CC(=O)Oc1ccc(N(C(C)=O)S(=O)(=O)c2ccc(Cl)cc2)c2ccccc12 | n | n | n | n | n | 85.9 | 70.2
O=C(O)/C=C/c1ccc2c(-c3ccccc3)onc2c1 | n | n | n | n | n | 59 | 74
CN(CC(=O)Nc1ccccc1Cl)C(=O)COC(=O)c1nc(Cl)c(Cl)c(Cl)c1Cl | 53.5 | 86.4 | n | 104.6 | n | 87.0 | n
Cc1cccc(N2CCN(C(=O)CCn3c(=S)[nH]c4cc5c(cc4c3=O)OCO5)CC2C)c1 (configuration not stated) | n | n | n | 63 | n | 69 | 101
O=C(c1nnsc1S(=O)(=O)c1ccc(Cl)cc1)N1CCOCC1 | 67.6 | 90.6 | n | 95.0 | n | 90.5 | 95.6
Nc1nc(/C=C/c2cccnc2)nc(-c2ccccc2O)n1 | n | n | n | n | n | 91 | 75
O=C(c1ccc(O)c(Br)c1)c1cc(Br)ccc1O | 50 | n | n | n | n | 66 | 61
COc1ccc(C(=O)CCC(C)(C)[N+](=O)[O-])cc1OC | n | n | n | n | n | n | x
CC(=O)OCC(=O)C1(O)CCC2C3CCC4=CC(=O)CCC4(C)C3(Cl)C(O)CC21C (configuration not stated) | n | n | n | n | n | 76.6 | n
COc1cccc(-c2cc(NC=O)c3ncc(-c4ccc(C(C)=O)cc4)n3c2)c1 | n | n | n | n | n | 59 | 63
Cc1cc(SCC(=O)Nc2ccc(O)cc2)n2ncc(-c3ccccc3)c2n1 | n | n | n | n | n | n | x

Screening results: PubChem BioAssay, Sanford-Burnham Center for Chemical Genomics
